From PubChem
Hits are enriched below; roughly 27% of the tested compounds scored in any of these assays.
CYP2C9 act: human CYP2C9 activators, primary screen, biochemical, luminescence; activation factor at 5 µM; 1.4% of 96,000 active; recombinant CYP2C9, luciferin-H conversion; hits give high values; factor 1 = untreated enzyme, 0 = blocked; AID 1024, 2008; Cytochrome P450 2C9 (Homo sapiens), P11712;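 active means activation factor of 2 or more for CYP2C9 at a 5 µM dose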;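 further: 0 = sulfaphenazole-blocked wells and 1 = vehicle-only wells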
sEH inhibitor: soluble epoxide hydrolase inhibitors, primary screen, biochemical, human sEH. Bifunctional epoxide hydrolase 2 (Homo sapiens), P34913. recombinant human sEH enzymatic activity assay. inhibition, % at 2 µM. 0.34% of 91,000 active; in the data active means inhibition above about 80%
sEH act: soluble epoxide hydrolase activators, primary screen, biochemical, human sEH | Bifunctional epoxide hydrolase 2 (Homo sapiens), P34913 | purified human sEH enzymatic activity, activator screen | activation, % at 2 µM | 0.04% of 91,000 active | AID 717, 2007; in the data active means activation above about 37%
CYP2C19 activ: human CYP2C19 activators, primary screen, biochemical, luminescence | Cytochrome P450 2C19 (Homo sapiens), P33261 | 96,000 tested, under 10 active | recombinant CYP2C19, luciferin-H EGE luminescence; hits give high values; 0 = fully inhibited enzyme, 1 = untreated enzyme | activation factor at 5 µM | AID 1025, 2008;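 active means activation factor of at least 2 at 5 µM in the primary screen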;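 further: 0 = wells with 2.5 mM tranylcypromine and 1 = vehicle-only wells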
Target sequence (P33261 whole entry, looked up): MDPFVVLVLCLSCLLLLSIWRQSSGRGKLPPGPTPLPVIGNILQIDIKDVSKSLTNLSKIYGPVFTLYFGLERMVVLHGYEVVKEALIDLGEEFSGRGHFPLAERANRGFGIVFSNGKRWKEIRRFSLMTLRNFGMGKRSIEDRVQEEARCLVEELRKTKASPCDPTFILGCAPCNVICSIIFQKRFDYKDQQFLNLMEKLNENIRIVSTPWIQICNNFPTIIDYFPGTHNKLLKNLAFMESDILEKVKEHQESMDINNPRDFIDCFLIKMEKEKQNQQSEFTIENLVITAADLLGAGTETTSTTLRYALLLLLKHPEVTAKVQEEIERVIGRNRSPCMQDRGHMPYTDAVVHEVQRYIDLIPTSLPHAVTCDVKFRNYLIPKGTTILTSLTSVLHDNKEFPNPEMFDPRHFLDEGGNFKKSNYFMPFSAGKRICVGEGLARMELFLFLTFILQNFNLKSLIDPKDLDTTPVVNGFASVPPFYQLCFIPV
CYP2C9 inh: blockers of cytochrome P450 2C9 activity – biochemical, luminescence, ADME assay, primary screen; P11712; CYP2C9 Supersomes, luciferin-H conversion; inhibition, % at 5 µM; 20% of 96,000 active; AID 777, 2007;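 active means blocking of liver enzyme CYP2C9 beyond about 50% at 5 µM, limit read from the data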
CYP2C19 inh: blockers of cytochrome P450 2C19 activity – biochemical, luminescence, ADME assay, primary screen; P33261; CYP2C19 Supersomes, luciferin-H EGE luminescence, 30 min; inhibition, % at 5 µM; 21% of 96,000 active; AID 778, 2007;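 active means CYP2C19 inhibition above a set limit at 5 µM in the primary screen, cut at about 50% in these data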;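 further: plate controls were negative control wells for no effect and 2.5 mM tranylcypromine positive control for full effect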
* = called active by the depositor; x = no result given.

SMILES	CYP2C9 act	sEH inhibitor	sEH act	CYP2C19 activ	CYP2C9 inh	CYP2C19 inh
CC(=O)NCCc1ccc(S(=O)(=O)NCc2ccc3c(c2)OCO3)cc1	0.5	3	-1	0.4	47	61*
COc1ccc(-c2nc(-c3ccccc3)c(-c3cccs3)[nH]2)cc1OC	0.6	2	-5	0.9	37	6
O=C(CSc1nnc(CNc2ccc(F)cc2)o1)N1CCN(C(=O)c2ccco2)CC1	0.8	x	x	0.9	24	12
Cc1cc(C)c(S(=O)(=O)NCC(=O)O)cc1C	1.1	4	-2	1.1	-14	-8
COCCN1C(=O)C(=O)/C(=C(/O)c2cccc(OC)c2)C1c1ccco1 (configuration not stated)	1.1	-13	13	0.8	-10	16
Cc1c(NC2=NC3(CCCCC3)Cc3ccccc32)c(=O)n(C)n1-c1ccccc1	x	-12	10	x	x	x
C=CCSC1=C(C#N)C(c2ccc(OCC)cc2)CC(=O)N1 (configuration not stated)	0.4	x	x	0.2	65*	82*
COc1ccccc1CNC(=O)C(NS(=O)(=O)c1ccc2c(c1)oc(=O)n2C)C(C)C (configuration not stated)	0.9	-10	9	0.9	6	12
CN(C)S(=O)(=O)N1CCN(CC(O)COc2ccc(C(=O)c3ccccc3)cc2)CC1 (configuration not stated)	0.6	-21	18	0.7	38	25
C/C=C/c1ccc(OCCCNC)c(OC)c1	0.9	-6	8	0.9	12	9
CCOC(=O)c1cnn(-c2cc(Oc3cccc(C)c3)ncn2)c1N	0.8	0	2	1	21	-5
Cc1ccc(C)c(NC(=O)CSc2nnc(CSc3nc(C)cc(C)n3)n2Cc2ccco2)c1	0.5	x	x	0.7	51*	34
O=C(NCCc1csc(-c2cccnc2)n1)c1ccc(Br)o1	0.6	x	x	0.5	42	52*
O=C(CSc1ncc(-c2ccc(F)cc2)[nH]1)N1CCCCC1	1.1	-1	-2	0.2	-12	84*
COc1ccc(OC)c(NS(=O)(=O)Cc2ccccc2)c1	1.4	x	x	0.1	-36	94*
O=C(c1cc2ncc(Br)cn2n1)N1CCN(C(=O)c2ccco2)CC1	1	-15	9	0.9	0	7
Cc1ccc(S(=O)(=O)N(C)CC(=O)N2CCCC2)cc1	x	-17	17	x	x	x
CCOC(=O)c1ccccc1NC(=O)c1ccccc1N(C)S(C)(=O)=O	0.6	10	-12	0.2	43	76*
O=C(Nc1ccccc1)N(CCc1ccncc1)C1CCCCC1	x	-11	10	x	x	x
CCc1ccc(C2(C)SC(NC(C)=O)=NN2C(C)=O)cc1 (configuration not stated)	0.8	3	-3	0.3	23	71*
C#CCN(C)CC/C=C1\c2ccccc2CSc2ccccc21	x	-7	10	x	x	x
Cc1oc(-c2ccccc2Cl)nc1CSCC(=O)O	0.9	8	-9	1	7	-1
O=C(CN1CCOCC1)N1CCN(C(=O)CN2CCOCC2)CC1	x	-4	5	x	x	x
Cc1ccnc(NC(=O)CCC(=O)N(CC(=O)NC2CCCCC2)CC2CCCO2)c1 (configuration not stated)	0.7	5	-4	0.9	31	9
CCNc1nc(NCC)nc(C(=O)NN)n1	x	4	-1	x	x	x
SMILES	CYP2C9 act	sEH inhibitor	sEH act	CYP2C19 activ	CYP2C9 inh	CYP2C19 inh
Clc1ccc2c(c1)CNc1c(ncnc1N1CCOCC1)O2	0.4	x	x	0	56*	99*
CCN(CC)Cc1nc2c(c(=O)[nH]1)C1(CCCC1)Cc1ccccc1-2	0.1	7	-6	0.5	87*	47
CCc1nnc(NC(=O)CSc2nc3c(c(=O)n2CC)SC(C)C3)s1 (configuration not stated)	1.3	x	x	0.6	-28	36
Cc1cccc(OCCSc2cc(C)nc(N)n2)c1	1.1	x	x	0.4	-8	55*
CC1CC(C)CN(CC(C)(C)NS(=O)(=O)c2ccccc2)C1 (configuration not stated)	0.5	0	2	0.2	48	79*
CCc1nnc(NC(=O)CSc2nnc(-c3ccoc3C)n2CC(C)C)s1	0.1	x	x	0.1	88*	88*
CN(C)C=Nc1ncc2c([nH]c3ccccc32)c1C#N	0.5	-2	3	0.4	50	63*
Cc1nn(C)c(C)c1Sc1ccc(Br)cc1	0.8	2	-2	0.4	25	64*
CC(NC(=O)NCc1cccnc1)(C(F)(F)F)C(F)(F)F	0.7	-3	3	0.2	33	77*
COc1ccccc1N=C(C)C1=C(O)CSC1=O	0.6	20	-20	0.4	38	64*
Cc1ccc(NC(=O)C2CC(=O)OC23CCOC(C)(C)C3)cc1 (configuration not stated)	1.1	-16	17	0.3	-10	66*
COc1ccc(OC(C)C(=O)N2CCOCC2)cc1 (configuration not stated)	1	2	1	0.8	-3	15
OCC#CCSc1nnc(-c2ccc(Br)cc2)o1	0.8	-3	5	0.4	24	60*
O=C(Nc1ccc(S(=O)(=O)N2CCOCC2)cc1)c1ccc(Br)o1	0.9	41	-42	1	8	-1
COC(=O)C(NC(=O)c1ccco1)(Nc1ccc(Br)cn1)C(F)(F)F (configuration not stated)	0.8	x	x	0.1	16	94*
O=C(c1ccc(Br)o1)N1CCN=C1SCc1cccc(F)c1	0.4	-12	10	0.1	59*	91*
COc1cc(C2=NOC(C(=O)N3CCCc4ccccc43)C2)cc(OC)c1OC (configuration not stated)	0.6	4	-2	0.8	45	16
COc1cc(/C=C2\S/C(=N/S(=O)(=O)c3ccccc3)NC2=O)c([N+](=O)[O-])cc1OC	x	0	0	x	x	x
O=C(Nc1ccon1)C(Sc1ccccc1)c1ccccc1 (configuration not stated)	0.1	4	-1	0.1	86*	92*
